We go through 29 compounds from PubChem BioAssay (NCATS).

Inconclusive results are not listed. Values without a mark were called inactive. Calls of active or inactive are those of the source. Calls come from the whole dose curve; as a rule, active = well fitted curve in the direction sought with a large enough effect; inconclusive = small, poorly fitted or top-dose-only effect, or another doubt; inactive = no such curve, though single readings can be large; an effect the other way counts as inactive or inconclusive.

Sequence of Cellular tumor antigen p53 (Homo sapiens) (P04637 whole entry, looked up): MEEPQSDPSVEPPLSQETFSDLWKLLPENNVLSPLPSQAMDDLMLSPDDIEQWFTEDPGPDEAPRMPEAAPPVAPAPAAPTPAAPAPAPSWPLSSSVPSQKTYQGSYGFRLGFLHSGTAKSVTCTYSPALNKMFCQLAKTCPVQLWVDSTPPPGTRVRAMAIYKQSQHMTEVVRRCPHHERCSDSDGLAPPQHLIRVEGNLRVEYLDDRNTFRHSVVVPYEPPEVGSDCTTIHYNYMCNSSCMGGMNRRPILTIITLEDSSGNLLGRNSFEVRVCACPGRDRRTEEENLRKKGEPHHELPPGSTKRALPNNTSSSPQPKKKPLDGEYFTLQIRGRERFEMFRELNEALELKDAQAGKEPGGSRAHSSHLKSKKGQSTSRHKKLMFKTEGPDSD

One assay deals with Cellular tumor antigen p53 (Homo sapiens) (UniProt P04637). Briefly: Primary qHTS for small molecule compounds that upregulate eGFP-tagged delta133p53alpha (in N-terminal) cells. (AID 2060322).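 For activation: 0% = DMSO vehicle and 100% = reference activator.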 Note: nearly all actives have a fitted effect of over 75% in size. Note: potency is the fitted concentration of half-maximal effect. Particulars: NCI-H358 eGFP-delta133p53alpha fluorescence, 24 h; activation: hits give high values. Summed up:
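NCI-H358 cells pre-induced 24 h with 10 ng/ml doxycycline to express N-terminal eGFP-delta133p53alpha, then dosed 24 h at 37C without doxycycline; fixed, Hoechst-stained, GFP intensity by laser scanning cytometry, normalized to DMSO (0%) and 57.5 uM 5-azacytidine (100%).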
Background: qHTS replaces the single test concentration by a dilution series.
Regarding `C=C1C(=O)O[C@@H]2C[C@@H](C)[C@]34C[C@]5(C(=O)O[C@H]6CC(C)=C([C@H](C)CCCO)[C@H](OC(=O)C(C)CC)[C@H]65)[C@@H](C(C)=C3C[C@@H]12)[C@H]4OC(C)=O` (some centres undefined), the Potency was 6.3 µM (active). For `C[C@@H]1CC[C@]2(C)C3(C)CC[C@@]2(OC3=O)[C@@]12C[C@H](c1ccoc1)OC2=O`, the activation was 26.7%. `COC1OC(OC)C(O)(CCC2(C)C(C)CCC3(C)C2CC(O)C(O)C32CO2)C1O` (centres undefined): the activation was 0.763%. The same measure, in the same setting: to `CC1(C(=O)O)CCCC2(C)C3CC4C5CC3(CCC12)CC45C` (centres undefined) belongs 17.9%; to `C[C@@H]1O[C@@H](O[C@H]2[C@@H]3C=CO[C@@H](O[C@@H]4O[C@H](CO)[C@@H](O)[C@H](O)[C@H]4O)[C@@H]3[C@@]3(CO)O[C@@H]23)[C@H](OC(=O)/C=C/c2ccccc2)[C@H](O)[C@H]1O`, 4.46%; to `CC(=O)OC1CC(C)C2(CCC3(CC(=O)OC3O)O2)C2(C)CCCC(C)(C)C12` (centres undefined), 22.3%. For `COC(=O)c1cc(CN2CCN(C(=N)N)CC2)cc(C(=O)N2CCN(C(=O)c3ccc(C(=N)N)cc3)CC2)c1`, the activation was 1%. For the compound `COc1cc(C#N)ccc1S(=O)(=O)Nc1ccc2c(c1)cc(C)c(=O)n2C`, the activation was -7%. The same measure, in the same setting: to `CCC(CC)n1ccc2c(C(=O)NCc3c(C)cc(C)[nH]c3=O)cc(C#N)cc21` belongs -3.35%.

Consider `CC(=O)OCC1=C[C@H](O)[C@@H]2C(C(=O)O)=CO[C@@H](O[C@@H]3O[C@H](CO)[C@@H](O)[C@H](O)[C@H]3O)[C@H]12`, for which the activation is 0.763%.

In the case of `C[C@@H]1O[C@@H](O[C@@H]2[C@@H](O)[C@H](O[C@H]3[C@H](O[C@H]4CC[C@@]5(C)C(CC[C@]6(C)C5CC=C5[C@@H]7CC(C)(C)CC[C@]7(C(=O)O[C@@H]7O[C@H](CO)[C@@H](O)[C@H](O)[C@H]7O)CC[C@]56C)C4(C)C)O[C@H](C(=O)O)[C@@H](O)[C@@H]3O)OC[C@H]2O)[C@H](O)[C@H](O)[C@H]1O` (some centres undefined), the activation is -27.5%. On the same count and under the same terms, in the case of `C=CC1(C)CC(O)C2(CCC3C(C)(C(=O)O)CCCC3(C)C2=O)C1` (centres undefined) it was -2.29%. Still for that read-out and setting: to `CC1=C(CC/C(C)=C/C(=O)O)[C@@]2(C)CCCC(C)(C)C2CC1=O` (some centres undefined) belongs 6.25%. As to `Cc1nc(Nc2n[nH]c3c2CN(C(=O)NC(CN(C)C)c2ccccc2)C3(C)C)c2sccc2n1` (centres undefined), the Potency was 10.7 µM (active).

On to `C[C@@H]1CCC2C(C)(C)[C@H](O)CC[C@]2(C)[C@@]12Cc1c(O)cc3c(c1O2)CNC3=O` (some centres undefined), for which the activation is -20.6%. On the same count and under the same terms, to `CC1(C)CC2C(C1)C1(C)CCC13OC3(CO)C2O` (centres undefined) belongs -14.3%; to `COc1cc2c(cc1OC)N1C(=O)C[C@@]34C=CC[N@+]5([O-])CC[C@H]2[C@H](CC3)[C@@]145`, 5.36%. Turning to `C[C@@H]1O[C@@H](O[C@H]2[C@H](O[C@H]3[C@H](O[C@H]4CC[C@@]5(C)C(CC[C@]6(C)C5CC=C5[C@@H]7CC(C)(C)C[C@@H](O)[C@]7(C)CC[C@]56C)[C@@]4(C)CO)O[C@H](C(=O)O)[C@@H](O)[C@@H]3O)O[C@H](CO)[C@H](O)[C@@H]2O)[C@H](O)[C@H](O)[C@H]1O` (some centres undefined), the activation is -9.92%.

For `O=C(OC1C[C@H]2CC[C@@H](C1)[N+]21CCCC1)C(O)(c1ccccc1)c1ccccc1` (some centres undefined), the activation is 5.18%. Same read-out and setting: in the case of `COC1CC(O[C@H]2CC[C@@]3(C)C(=CC[C@]4(O)C3[C@H](O)[C@@H](O)[C@]3(C)[C@@H]([C@H](C)O)CC[C@@]34O)C2)OC(C)C1OC1CC(OC)C(OC2CC(OC)C(OC3OC(C)C(OC4OC(CO)C(O)C(O)C4O)C(OC)C3O)C(C)O2)C(C)O1` (some centres undefined) it was -4.58%; in that of `COc1nc2sc(C(=O)NC3CC3)c(N)c2c(C)c1Cl`, -6.33%; in that of `CCOc1ccc(S(=O)(=O)N2CCCCCC2)c2ccccc12`, -13.7%. On the same count and under the same terms, to `CC(c1c[nH]c2ccccc12)C(O)C(=O)O` (centres undefined) belongs -11.5%; to `COc1ccc2nccc(C(=O)CC[C@@H]3CCN(CC#Cc4cc(F)cc(F)c4F)C[C@@H]3C(=O)O)c2c1`, 7.64%; to `CC(=O)OC1C=C(C(=O)O)C2(CO)CCC(C)C(C)(CCc3ccoc3)C2C1` (centres undefined), -25.2%.

For the compound `CC(=O)N1CCN(NC(=O)c2ccc(F)cc2)CC1`, the activation was -2.39%. Same read-out and setting: in the case of `C=C1CCC2C(C)(C)CC(=O)CC2(C)C1CCC(C)CCO` (centres undefined) it was 6.25%; in that of `COc1ccc(/C=C/C(=O)O[C@@H]2[C@@H](O)[C@H](C)O[C@@H](OC3C4C=COC(O[C@@H]5O[C@H](CO)[C@@H](O)[C@H](O)[C@H]5O)C4C4(CO)OC34)[C@@H]2O)cc1OC` (some centres undefined), -13%.

The next assay addresses Aldehyde dehydrogenase, mitochondrial (Homo sapiens) (UniProt P05091). The assay can be described thus: qHTS for Inhibitors of the Aldehyde Dehydrogenase Family (ALDH2) Primary screen (AID 2061308).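 Note: plate controls were vehicle for no effect and reference inhibitor for full effect; nearly all actives have a fitted effect of over 55% in size.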 Particulars: ALDH2 enzyme inhibition qHTS, 1536-well; series mostly up to 56 µM; activity change, negative = inhibition: at the top concentration.
Turning to `O=C(Nc1cccc2cccnc12)c1ccc(N2C(=O)[C@@H]3C4C=CC(C4)[C@@H]3C2=O)cc1`, the “activity change, negative = inhibition” value is -1.49%.
